{"source": "PubChem BioAssay (NCATS)", "note": "Results filed as inconclusive are left out. A number with no mark means an inactive call. Active and inactive are the calls of the source. Calls follow the shape of the dose curve; as a rule, active = well fitted inhibition curve with a large enough effect; inconclusive = small, poorly fitted or top-dose-only effect; inactive = no such curve, though single readings can be large or run the other way. % is scaled to controls: 0 for no effect and ±100 for the full control effect; potency is read from the fitted curve at half-maximal effect."}
{"target": "Cytochrome P450 3A4 (Homo sapiens) (UniProt P08684)", "sequence (P08684 whole entry, looked up)": "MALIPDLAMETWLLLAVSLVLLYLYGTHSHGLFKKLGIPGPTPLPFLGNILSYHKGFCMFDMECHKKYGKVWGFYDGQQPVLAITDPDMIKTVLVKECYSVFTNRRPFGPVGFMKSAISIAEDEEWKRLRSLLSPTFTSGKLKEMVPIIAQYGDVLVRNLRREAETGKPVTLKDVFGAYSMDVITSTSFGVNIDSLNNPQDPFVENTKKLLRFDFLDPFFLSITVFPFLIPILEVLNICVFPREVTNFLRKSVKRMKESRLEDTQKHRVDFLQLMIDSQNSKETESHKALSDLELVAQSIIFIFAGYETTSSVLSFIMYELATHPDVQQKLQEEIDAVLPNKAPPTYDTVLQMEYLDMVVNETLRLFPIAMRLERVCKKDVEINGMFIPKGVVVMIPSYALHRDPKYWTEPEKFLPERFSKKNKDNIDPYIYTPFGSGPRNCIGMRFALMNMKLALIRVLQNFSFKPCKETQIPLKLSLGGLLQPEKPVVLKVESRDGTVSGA", "experiment": "qHTS Assay for Inhibitors and Substrates of Cytochrome P450 3A4 (AID 884); also: nearly all actives have a fitted effect of over 50% in size", "settings": "recombinant CYP3A4, Luciferin-PPXE luminescence; series mostly up to 57.1 µM; activity change, negative = inhibition: at the top concentration", "procedure,_shortened": "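Luminescent readout of luciferin produced by CYP3A4 (20 nM) dealkylation of Luciferin-PPXE, 25 uM (its KM). NADPH-driven reaction ran 60 min at RT after 10 min compound preincubation; data scaled to 57 uM ketoconazole as 100% inhibition.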", "units": {"activity change, negative = inhibition": "%"}}
{"smiles": "CN(C)/C=N/c1cc(=O)n(C)c(=O)n1Cc1ccccc1", "activity change, negative = inhibition": -26.8}
{"smiles": "CCC1=C2CC[C@H]3C(=O)N(CC(=O)OC)C(=O)[C@H]3[C@H]2[C@@]2(C)C(=NCCc3c[nH]c4ccccc34)OC(=O)N2C1=O", "Potency": "6.31 µM (active)"}
{"smiles": "CN(C)/C=N/c1cc(=O)n(C)c(=O)n1CC1CC1", "activity change, negative = inhibition": -22.2}
